Consider 1 sequence from paper PMC7862700, “An all-to-all approach to the identification of sequence-specific readers for epigenetic DNA modifications on cytosine”.

Holding throughout (experiment): DAPPL (digital affinity profiling via proximity ligation, sequencing); 10 mM Tris-HCl pH 7.5, 50 mM NaCl, 1 mM DTT, 4% glycerol, room temperature, 30 min; GST-TFs on glutathione beads, 16-mer random dsDNA library, 0.1% formaldehyde crosslink after washing; high values mean tight binding
What all share (conditions): protein: recombinant; tags: N-terminal GST; dsDNA, one strand shown

For one assay, the target named is T1, FLI1 (Homo sapiens, UniProt Q01543 1-452).
T1 sequence: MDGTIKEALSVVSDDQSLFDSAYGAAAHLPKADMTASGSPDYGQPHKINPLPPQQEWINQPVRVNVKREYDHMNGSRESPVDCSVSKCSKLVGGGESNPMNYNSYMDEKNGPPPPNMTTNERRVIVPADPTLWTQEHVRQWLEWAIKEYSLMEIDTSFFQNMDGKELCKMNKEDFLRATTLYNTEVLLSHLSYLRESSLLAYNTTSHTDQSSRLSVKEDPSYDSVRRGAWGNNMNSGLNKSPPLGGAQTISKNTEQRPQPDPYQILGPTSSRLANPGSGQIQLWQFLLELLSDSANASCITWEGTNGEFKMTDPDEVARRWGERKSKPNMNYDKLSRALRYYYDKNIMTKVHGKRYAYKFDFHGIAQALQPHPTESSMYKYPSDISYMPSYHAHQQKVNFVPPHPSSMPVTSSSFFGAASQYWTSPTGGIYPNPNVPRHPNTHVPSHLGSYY
Put shortly: (§1)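 After expression in yeast as GST fusions, human transcription factors were bound to glutathione beads, DNA-barcoded and mixed with a tag-only sample. The pools were incubated with 200 nmole of a 16-mer random double-stranded DNA library in Tris/NaCl/DTT/glycerol buffer (30 min, room temperature), washed and crosslinked with 0.1% formaldehyde. Proximity ligation with BsaI/T4 ligase ran for 1 h at 37 °C, before PCR amplification and sequencing on an Illumina NextSeq500. Binding signal is a hexamer's read frequency for a factor divided by its frequency for the tag-only sample.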

A further assay addresses T2, ELK1 (Homo sapiens, UniProt P19419 1-428).
T2 sequence: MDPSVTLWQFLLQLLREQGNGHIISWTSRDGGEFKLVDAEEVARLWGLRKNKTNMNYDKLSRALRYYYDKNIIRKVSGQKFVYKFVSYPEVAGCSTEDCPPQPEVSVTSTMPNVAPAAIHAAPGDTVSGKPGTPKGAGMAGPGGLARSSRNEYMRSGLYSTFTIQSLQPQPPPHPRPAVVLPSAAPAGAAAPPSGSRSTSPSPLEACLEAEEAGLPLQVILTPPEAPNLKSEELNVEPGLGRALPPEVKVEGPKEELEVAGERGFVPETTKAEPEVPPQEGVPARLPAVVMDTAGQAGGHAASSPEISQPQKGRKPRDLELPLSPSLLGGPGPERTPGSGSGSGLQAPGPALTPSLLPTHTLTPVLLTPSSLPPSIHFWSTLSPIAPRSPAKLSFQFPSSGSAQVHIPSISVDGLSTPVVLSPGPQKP
An outline of the steps: as §1

The next assay concerns the target T3, GABPA (Homo sapiens, UniProt Q06546 1-454).
T3 sequence: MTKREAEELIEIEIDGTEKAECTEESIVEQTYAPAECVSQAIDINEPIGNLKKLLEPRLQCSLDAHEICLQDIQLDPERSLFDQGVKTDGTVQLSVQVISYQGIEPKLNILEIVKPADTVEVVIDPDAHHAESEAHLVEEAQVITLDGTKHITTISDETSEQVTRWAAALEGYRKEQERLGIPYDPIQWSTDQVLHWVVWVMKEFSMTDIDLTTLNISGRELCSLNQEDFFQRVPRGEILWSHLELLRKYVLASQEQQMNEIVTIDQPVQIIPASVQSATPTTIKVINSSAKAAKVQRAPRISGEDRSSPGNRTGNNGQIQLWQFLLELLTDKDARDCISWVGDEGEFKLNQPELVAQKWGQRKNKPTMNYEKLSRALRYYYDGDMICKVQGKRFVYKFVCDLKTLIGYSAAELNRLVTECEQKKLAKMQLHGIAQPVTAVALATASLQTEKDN
Put shortly: as §1

The target in a further assay is T4, ERG (Homo sapiens, UniProt P11308 1-479).
T4 sequence: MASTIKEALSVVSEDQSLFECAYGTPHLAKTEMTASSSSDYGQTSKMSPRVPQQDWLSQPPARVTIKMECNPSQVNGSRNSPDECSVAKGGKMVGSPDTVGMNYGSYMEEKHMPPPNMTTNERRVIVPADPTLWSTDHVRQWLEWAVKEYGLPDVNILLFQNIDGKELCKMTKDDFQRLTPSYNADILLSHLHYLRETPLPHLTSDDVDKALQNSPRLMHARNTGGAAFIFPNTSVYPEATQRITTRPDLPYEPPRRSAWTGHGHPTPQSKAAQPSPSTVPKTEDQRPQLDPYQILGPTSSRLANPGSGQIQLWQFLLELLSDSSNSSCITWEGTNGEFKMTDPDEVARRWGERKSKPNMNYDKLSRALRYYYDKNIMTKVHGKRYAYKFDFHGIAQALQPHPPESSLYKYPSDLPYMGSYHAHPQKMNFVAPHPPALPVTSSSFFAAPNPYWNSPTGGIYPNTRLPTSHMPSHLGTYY
An outline of the steps:
as §1

In a further assay the target is ELF1 (Homo sapiens, UniProt P32519 1-619). Put shortly: as §1
Chain of ELF1 (P32519 whole entry): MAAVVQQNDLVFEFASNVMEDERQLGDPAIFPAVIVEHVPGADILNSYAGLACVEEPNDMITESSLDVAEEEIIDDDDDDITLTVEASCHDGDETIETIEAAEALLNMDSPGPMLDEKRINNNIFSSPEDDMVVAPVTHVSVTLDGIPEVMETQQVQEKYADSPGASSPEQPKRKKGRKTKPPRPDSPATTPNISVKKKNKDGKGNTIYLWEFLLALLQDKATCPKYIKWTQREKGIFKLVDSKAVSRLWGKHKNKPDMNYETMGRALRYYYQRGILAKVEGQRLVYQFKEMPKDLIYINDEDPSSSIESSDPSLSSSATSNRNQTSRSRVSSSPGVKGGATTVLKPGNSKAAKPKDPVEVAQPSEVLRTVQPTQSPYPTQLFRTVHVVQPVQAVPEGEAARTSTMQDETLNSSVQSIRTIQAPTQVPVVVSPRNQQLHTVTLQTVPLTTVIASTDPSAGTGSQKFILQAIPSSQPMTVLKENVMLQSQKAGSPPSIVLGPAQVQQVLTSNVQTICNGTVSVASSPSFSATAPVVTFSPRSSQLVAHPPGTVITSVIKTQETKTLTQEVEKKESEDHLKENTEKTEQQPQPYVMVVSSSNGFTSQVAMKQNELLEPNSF
The target in the next assay is T5, EHF (Homo sapiens, UniProt Q9NZC4 1-300).
T5 sequence: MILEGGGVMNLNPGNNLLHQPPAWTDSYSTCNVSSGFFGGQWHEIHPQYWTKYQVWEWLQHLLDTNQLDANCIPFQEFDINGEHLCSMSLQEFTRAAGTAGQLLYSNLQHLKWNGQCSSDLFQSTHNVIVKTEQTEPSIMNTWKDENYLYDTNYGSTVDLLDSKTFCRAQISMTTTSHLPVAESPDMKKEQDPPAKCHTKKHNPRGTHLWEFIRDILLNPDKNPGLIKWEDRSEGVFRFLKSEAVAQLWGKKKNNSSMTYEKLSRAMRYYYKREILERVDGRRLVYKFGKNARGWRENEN
Put shortly: as §1

In another assay the target is SPI1 (Homo sapiens, UniProt P17947 1-270). An outline of the steps:
as §1

The target in the next assay is SPIB (Homo sapiens, UniProt Q01892 1-262). An outline of the steps: as §1
Chain of SPIB (Q01892 whole entry): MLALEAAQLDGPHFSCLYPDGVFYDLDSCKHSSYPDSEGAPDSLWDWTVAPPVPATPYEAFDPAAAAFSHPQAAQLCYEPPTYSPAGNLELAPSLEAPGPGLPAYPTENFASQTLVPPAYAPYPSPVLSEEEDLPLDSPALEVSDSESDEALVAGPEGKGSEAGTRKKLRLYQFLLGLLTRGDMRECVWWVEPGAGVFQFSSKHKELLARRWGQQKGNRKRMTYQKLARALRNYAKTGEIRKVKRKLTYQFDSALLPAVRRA
The next assay addresses T6, FEV (Homo sapiens, UniProt Q99581 1-238).
T6 sequence: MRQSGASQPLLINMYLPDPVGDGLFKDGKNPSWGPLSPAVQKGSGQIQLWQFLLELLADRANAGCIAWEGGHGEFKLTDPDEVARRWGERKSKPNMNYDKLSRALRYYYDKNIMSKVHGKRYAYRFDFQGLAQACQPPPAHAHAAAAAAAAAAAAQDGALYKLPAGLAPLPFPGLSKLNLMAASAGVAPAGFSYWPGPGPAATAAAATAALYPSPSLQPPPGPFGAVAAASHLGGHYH
An outline of the steps:
as §1

Another assay concerns the target ETV5 (Homo sapiens, UniProt P41161 1-510). An outline of the steps: as §1
Another assay has as its target T7, SPIC (Homo sapiens, UniProt Q8N5J4 1-248).
T7 sequence: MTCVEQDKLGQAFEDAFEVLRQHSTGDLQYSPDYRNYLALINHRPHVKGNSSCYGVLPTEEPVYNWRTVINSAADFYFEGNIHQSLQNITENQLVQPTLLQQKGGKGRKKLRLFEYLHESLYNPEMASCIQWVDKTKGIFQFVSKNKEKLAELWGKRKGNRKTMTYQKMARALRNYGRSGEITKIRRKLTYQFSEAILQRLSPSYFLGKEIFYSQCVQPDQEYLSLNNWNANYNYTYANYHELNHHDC
An outline of the steps:
as §1

For the next assay, the target named is ELF4 (Homo sapiens, UniProt Q99607 1-663). An outline of the steps: as §1
Chain of ELF4 (Q99607 whole entry): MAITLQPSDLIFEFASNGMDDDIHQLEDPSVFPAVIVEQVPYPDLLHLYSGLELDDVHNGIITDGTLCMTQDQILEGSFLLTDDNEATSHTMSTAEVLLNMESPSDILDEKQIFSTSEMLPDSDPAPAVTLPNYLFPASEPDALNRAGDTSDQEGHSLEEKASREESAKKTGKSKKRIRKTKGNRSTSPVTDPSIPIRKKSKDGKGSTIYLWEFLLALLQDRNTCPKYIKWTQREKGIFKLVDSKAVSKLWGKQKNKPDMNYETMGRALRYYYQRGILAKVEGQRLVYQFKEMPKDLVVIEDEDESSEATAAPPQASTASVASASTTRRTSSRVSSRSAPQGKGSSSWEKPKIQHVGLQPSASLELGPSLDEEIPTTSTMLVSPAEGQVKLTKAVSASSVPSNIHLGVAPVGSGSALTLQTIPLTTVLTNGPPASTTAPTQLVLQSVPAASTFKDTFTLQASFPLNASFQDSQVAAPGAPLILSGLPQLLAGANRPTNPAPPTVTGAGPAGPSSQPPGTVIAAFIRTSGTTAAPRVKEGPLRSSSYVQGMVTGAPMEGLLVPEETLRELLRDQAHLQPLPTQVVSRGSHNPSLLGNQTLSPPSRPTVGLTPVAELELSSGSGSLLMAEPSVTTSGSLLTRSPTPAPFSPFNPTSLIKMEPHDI
The target in a further assay is ETV1 (Homo sapiens, UniProt P50549 1-477). Put shortly: as §1
Chain of ETV1 (P50549 whole entry): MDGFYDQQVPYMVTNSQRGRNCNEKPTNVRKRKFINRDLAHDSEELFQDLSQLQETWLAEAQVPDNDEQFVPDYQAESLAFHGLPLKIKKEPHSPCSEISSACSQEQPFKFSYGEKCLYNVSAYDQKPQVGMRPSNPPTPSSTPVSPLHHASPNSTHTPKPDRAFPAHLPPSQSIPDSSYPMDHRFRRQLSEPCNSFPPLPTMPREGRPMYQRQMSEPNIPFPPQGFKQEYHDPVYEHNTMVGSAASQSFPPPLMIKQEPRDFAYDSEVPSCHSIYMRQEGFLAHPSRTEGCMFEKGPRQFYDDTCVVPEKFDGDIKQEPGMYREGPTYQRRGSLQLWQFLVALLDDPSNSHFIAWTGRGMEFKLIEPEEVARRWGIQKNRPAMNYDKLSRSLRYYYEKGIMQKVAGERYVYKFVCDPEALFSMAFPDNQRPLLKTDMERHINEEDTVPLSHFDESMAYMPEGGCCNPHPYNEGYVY
The next assay has as its target T8, ERF (Homo sapiens, UniProt P50548 1-548).
T8 sequence: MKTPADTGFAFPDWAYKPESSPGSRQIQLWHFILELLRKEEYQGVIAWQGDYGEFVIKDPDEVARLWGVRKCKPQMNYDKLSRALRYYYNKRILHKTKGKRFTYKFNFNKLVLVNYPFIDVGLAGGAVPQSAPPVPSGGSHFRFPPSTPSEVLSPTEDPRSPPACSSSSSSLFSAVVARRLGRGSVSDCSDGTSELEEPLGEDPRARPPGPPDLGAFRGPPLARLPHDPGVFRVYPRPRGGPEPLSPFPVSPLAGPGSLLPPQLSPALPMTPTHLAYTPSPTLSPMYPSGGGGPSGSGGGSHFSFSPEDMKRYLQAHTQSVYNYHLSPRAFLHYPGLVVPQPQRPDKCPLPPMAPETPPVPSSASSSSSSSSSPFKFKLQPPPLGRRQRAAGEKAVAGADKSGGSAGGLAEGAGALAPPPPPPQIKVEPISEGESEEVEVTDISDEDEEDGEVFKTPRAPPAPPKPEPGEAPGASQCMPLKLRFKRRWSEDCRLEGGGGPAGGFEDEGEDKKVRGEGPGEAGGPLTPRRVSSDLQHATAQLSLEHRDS
An outline of the steps:
as §1

In a further assay the target is T9, ETV3L (Homo sapiens, UniProt Q6ZN32 1-361).
T9 sequence: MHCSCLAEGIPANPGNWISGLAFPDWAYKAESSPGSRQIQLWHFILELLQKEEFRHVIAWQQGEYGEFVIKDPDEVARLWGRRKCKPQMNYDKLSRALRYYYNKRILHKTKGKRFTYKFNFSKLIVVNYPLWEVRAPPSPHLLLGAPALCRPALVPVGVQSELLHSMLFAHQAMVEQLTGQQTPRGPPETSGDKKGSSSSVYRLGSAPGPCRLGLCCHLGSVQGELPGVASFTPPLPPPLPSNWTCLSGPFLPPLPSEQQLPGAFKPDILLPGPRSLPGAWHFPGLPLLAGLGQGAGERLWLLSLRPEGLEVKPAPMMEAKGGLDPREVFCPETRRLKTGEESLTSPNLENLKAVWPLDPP
An outline of the steps: as §1

The next assay addresses T10, ETS2 (Homo sapiens, UniProt P15036 1-469).
T10 sequence: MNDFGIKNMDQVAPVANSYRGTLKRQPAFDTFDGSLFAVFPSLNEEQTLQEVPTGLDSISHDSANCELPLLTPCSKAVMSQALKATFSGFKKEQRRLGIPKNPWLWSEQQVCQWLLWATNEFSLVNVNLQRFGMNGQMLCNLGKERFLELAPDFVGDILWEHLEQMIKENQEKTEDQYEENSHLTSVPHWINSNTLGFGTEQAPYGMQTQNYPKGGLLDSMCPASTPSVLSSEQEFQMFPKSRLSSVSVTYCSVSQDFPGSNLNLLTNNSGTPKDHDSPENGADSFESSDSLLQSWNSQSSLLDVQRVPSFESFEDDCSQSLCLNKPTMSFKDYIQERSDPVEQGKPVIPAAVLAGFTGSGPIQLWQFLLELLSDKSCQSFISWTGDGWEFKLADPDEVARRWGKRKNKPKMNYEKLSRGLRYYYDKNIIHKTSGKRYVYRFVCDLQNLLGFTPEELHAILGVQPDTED
Put shortly: as §1

In another assay the target is T11, ELF5 (Homo sapiens, UniProt Q9UKW6-2 1-255).
T11 sequence: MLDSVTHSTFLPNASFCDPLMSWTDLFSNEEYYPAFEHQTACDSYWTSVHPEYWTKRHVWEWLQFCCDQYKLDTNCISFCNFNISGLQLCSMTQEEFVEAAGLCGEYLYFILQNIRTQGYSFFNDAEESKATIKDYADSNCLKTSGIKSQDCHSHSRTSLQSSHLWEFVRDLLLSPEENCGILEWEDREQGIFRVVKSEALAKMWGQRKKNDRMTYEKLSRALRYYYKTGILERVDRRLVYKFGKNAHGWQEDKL
Put shortly:
as §1

For a further assay, the target named is ETV6 (Homo sapiens, UniProt P41212 1-452). Put shortly:
as §1

Chain of ETV5 (P41161 whole entry): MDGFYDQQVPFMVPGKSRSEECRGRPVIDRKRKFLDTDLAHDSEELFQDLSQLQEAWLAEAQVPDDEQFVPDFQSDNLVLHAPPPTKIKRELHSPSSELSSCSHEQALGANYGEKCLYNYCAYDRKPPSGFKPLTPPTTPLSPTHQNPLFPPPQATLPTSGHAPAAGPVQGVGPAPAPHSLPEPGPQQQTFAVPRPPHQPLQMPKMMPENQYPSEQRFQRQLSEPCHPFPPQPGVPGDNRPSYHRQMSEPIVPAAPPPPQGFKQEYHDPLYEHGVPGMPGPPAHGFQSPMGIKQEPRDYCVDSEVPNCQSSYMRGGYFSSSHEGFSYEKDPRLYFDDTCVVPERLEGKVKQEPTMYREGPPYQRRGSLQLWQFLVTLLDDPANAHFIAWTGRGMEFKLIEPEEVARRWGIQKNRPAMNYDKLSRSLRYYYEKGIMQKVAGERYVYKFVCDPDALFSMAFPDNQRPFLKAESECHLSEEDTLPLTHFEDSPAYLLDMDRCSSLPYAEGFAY
Chain of ETV6 (P41212 whole entry): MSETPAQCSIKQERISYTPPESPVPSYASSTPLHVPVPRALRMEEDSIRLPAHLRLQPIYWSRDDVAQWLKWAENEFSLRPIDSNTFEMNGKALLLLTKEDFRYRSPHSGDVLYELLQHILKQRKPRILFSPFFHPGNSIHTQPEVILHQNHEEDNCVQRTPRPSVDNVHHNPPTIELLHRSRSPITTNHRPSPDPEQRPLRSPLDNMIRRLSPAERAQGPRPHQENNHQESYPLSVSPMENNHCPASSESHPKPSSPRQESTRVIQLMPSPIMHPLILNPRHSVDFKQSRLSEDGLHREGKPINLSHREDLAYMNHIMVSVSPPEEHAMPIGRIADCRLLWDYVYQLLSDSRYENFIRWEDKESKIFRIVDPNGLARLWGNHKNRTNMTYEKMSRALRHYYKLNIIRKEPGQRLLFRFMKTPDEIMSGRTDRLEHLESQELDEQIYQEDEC

Consider AGTATG, for which the binding signal with FLI1 was 1.05 fold enrichment (6-mer frequency, TF over GST control); with ELK1 it was 1.01 fold enrichment (6-mer frequency, TF over GST control); with GABPA, 1.03 fold enrichment (6-mer frequency, TF over GST control); with ERG, 1 fold enrichment (6-mer frequency, TF over GST control); with ELF1, 1.04 fold enrichment (6-mer frequency, TF over GST control); in the assay with EHF, 1.11 fold enrichment (6-mer frequency, TF over GST control). Further, the binding signal with SPI1 was 1.08 fold enrichment (6-mer frequency, TF over GST control); in the assay with SPIB it was 1.11 fold enrichment (6-mer frequency, TF over GST control); with FEV, 1.02 fold enrichment (6-mer frequency, TF over GST control); with ETV5, 1.02 fold enrichment (6-mer frequency, TF over GST control); with SPIC, 1.04 fold enrichment (6-mer frequency, TF over GST control); with ELF4, 1.04 fold enrichment (6-mer frequency, TF over GST control). For the same sequence, the binding signal in the assay with ETV1 is 1.02 fold enrichment (6-mer frequency, TF over GST control); with ERF it was 1.02 fold enrichment (6-mer frequency, TF over GST control); in the assay with ETV3L, 1.13 fold enrichment (6-mer frequency, TF over GST control); in the assay with ETS2 it was 1.09 fold enrichment (6-mer frequency, TF over GST control); in the assay with ELF5, 1.06 fold enrichment (6-mer frequency, TF over GST control); in the assay with ETV6 it was 1 fold enrichment (6-mer frequency, TF over GST control).
